# Data from PMC7862700, “An all-to-all approach to the identification of sequence-specific readers for epigenetic DNA modifications on cytosine”.
# Columns and labels:
# Test in all cases: DAPPL (digital affinity profiling via proximity ligation, sequencing); 10 mM Tris-HCl pH 7.5, 50 mM NaCl, 1 mM DTT, 4% glycerol, room temperature, 30 min; GST-TFs on glutathione beads, 16-mer random dsDNA library, 0.1% formaldehyde crosslink after washing; high values mean tight binding
# Settings in all cases: protein: recombinant; tags: N-terminal GST; dsDNA, one strand shown
# FLI1 = molecular target: T1, FLI1 (Homo sapiens, UniProt Q01543 1-452)
# T1 sequence: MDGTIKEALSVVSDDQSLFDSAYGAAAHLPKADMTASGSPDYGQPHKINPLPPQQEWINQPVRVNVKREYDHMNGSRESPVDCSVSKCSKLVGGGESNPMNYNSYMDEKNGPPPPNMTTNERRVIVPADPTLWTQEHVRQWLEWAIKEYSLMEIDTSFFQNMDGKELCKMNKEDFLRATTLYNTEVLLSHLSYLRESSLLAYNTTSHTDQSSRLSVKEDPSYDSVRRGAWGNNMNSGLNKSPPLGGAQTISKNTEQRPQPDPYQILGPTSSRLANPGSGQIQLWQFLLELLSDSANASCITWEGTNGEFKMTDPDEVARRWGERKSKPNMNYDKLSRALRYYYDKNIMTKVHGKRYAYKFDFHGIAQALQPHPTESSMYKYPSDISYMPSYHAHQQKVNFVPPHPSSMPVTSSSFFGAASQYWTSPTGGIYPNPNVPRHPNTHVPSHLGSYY
# Procedure, shortened: (§1)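 Binding signal is given per hexamer as its read frequency for a factor divided by its frequency in the tag-only sample. GST-fused human transcription factors were expressed in yeast, captured on glutathione beads, barcoded with DNA and pooled with that sample, then incubated with 200 nmole of a 16-mer random double-stranded DNA library in Tris/NaCl/DTT/glycerol buffer for 30 min at room temperature. The pools were then washed, crosslinked, proximity-ligated, amplified by PCR and sequenced on an Illumina NextSeq500.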
# ELK1 = molecular target: T2, ELK1 (Homo sapiens, UniProt P19419 1-428)
# T2 sequence: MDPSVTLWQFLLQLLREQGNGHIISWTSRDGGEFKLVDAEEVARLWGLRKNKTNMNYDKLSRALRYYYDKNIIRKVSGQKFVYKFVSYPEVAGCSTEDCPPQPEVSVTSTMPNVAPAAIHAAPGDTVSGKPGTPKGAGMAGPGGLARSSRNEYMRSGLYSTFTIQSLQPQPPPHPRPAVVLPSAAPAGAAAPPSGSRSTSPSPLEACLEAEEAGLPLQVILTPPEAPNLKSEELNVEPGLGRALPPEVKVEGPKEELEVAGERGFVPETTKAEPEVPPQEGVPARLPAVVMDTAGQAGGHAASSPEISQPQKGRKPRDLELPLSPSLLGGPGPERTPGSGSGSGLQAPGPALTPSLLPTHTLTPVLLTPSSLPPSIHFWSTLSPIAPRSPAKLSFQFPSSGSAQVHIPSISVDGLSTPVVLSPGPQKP
# Procedure, shortened: as §1
# GABPA = molecular target: T3, GABPA (Homo sapiens, UniProt Q06546 1-454)
# T3 sequence: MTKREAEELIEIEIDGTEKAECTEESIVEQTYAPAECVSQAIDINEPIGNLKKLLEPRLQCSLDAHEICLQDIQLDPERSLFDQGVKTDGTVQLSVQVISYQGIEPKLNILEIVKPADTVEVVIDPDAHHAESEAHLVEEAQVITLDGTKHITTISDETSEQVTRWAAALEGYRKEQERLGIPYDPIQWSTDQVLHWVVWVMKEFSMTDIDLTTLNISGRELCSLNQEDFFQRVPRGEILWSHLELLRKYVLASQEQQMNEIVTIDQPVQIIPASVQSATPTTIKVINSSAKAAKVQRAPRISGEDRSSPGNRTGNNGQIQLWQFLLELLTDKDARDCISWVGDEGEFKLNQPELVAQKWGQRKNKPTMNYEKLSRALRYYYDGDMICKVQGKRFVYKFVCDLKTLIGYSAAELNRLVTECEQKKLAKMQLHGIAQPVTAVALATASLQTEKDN
# Procedure, shortened: as §1
# ERG = molecular target: T4, ERG (Homo sapiens, UniProt P11308 1-479)
# T4 sequence: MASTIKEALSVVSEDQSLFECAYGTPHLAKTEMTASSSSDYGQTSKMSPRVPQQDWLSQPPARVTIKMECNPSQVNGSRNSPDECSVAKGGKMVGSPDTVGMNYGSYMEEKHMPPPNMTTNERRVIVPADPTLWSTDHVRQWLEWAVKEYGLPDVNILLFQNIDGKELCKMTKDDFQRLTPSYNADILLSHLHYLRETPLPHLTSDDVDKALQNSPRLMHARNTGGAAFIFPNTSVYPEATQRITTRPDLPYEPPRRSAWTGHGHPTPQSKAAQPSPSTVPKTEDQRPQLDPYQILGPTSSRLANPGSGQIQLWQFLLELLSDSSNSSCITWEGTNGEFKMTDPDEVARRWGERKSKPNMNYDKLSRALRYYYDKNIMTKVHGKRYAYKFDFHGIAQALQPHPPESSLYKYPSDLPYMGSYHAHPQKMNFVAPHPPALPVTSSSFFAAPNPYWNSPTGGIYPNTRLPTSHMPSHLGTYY
# Procedure, shortened: as §1
# ELF1 = ELF1 (Homo sapiens, UniProt P32519 1-619)
# Procedure, shortened: as §1
# EHF = molecular target: T5, EHF (Homo sapiens, UniProt Q9NZC4 1-300)
# T5 sequence: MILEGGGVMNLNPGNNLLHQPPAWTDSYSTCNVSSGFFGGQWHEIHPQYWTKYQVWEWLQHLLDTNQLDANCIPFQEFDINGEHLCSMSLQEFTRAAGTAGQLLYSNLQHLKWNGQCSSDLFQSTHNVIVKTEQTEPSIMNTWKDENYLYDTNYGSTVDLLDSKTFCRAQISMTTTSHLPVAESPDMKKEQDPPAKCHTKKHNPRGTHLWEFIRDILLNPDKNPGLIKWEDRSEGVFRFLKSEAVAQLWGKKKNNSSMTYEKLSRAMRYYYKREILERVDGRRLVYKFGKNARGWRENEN
# Procedure, shortened: as §1
# SPI1 = SPI1 (Homo sapiens, UniProt P17947 1-270)
# Procedure, shortened: as §1
# SPIB = SPIB (Homo sapiens, UniProt Q01892 1-262)
# Procedure, shortened: as §1
# ELK3 = molecular target: T6, ELK3 (Homo sapiens, UniProt P41970 1-407)
# T6 sequence: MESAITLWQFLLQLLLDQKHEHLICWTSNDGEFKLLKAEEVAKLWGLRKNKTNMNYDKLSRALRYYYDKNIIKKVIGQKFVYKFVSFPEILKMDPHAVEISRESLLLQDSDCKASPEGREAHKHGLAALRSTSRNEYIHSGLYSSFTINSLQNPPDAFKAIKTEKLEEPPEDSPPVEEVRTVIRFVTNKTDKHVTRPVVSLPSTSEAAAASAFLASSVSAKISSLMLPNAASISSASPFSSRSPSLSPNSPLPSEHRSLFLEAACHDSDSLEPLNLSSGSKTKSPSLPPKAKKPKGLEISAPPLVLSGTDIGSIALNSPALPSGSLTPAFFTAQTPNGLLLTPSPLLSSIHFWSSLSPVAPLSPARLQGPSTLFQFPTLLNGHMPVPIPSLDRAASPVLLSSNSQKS
# Procedure, shortened: as §1
# FEV = molecular target: T7, FEV (Homo sapiens, UniProt Q99581 1-238)
# T7 sequence: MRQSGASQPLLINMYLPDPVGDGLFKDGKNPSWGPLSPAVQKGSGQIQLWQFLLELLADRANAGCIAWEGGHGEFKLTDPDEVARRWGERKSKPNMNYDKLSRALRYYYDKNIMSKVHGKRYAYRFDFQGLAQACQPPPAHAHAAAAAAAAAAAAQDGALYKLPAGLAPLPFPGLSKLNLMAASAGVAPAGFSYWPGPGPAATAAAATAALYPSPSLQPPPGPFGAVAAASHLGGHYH
# Procedure, shortened: as §1
# ETV5 = ETV5 (Homo sapiens, UniProt P41161 1-510)
# Procedure, shortened: as §1
# SPIC = molecular target: T8, SPIC (Homo sapiens, UniProt Q8N5J4 1-248)
# T8 sequence: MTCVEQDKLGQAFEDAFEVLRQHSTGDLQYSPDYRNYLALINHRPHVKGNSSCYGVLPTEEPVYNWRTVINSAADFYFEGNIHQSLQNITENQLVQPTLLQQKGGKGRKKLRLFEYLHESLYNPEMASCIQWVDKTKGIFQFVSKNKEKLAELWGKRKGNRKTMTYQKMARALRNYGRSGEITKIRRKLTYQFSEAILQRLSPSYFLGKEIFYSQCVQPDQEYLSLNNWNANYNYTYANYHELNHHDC
# Procedure, shortened: as §1
# ELF4 = ELF4 (Homo sapiens, UniProt Q99607 1-663)
# Procedure, shortened: as §1
# ETV1 = ETV1 (Homo sapiens, UniProt P50549 1-477)
# Procedure, shortened: as §1
# ERF = molecular target: T9, ERF (Homo sapiens, UniProt P50548 1-548)
# T9 sequence: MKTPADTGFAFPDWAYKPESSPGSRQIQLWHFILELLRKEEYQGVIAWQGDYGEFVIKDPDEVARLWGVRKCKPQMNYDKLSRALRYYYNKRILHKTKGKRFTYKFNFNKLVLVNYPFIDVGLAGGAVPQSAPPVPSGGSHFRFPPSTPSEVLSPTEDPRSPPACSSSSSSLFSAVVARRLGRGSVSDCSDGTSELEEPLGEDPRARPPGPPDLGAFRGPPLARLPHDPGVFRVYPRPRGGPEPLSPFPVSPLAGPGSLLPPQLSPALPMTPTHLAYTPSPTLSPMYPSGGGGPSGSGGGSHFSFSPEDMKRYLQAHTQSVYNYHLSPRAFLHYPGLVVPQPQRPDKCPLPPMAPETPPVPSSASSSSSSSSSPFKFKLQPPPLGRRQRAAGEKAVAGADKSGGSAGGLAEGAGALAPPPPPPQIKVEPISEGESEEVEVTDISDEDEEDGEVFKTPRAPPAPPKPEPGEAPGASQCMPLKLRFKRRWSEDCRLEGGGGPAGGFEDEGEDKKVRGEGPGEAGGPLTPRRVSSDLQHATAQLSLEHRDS
# Procedure, shortened: as §1
# ETV3L = molecular target: T10, ETV3L (Homo sapiens, UniProt Q6ZN32 1-361)
# T10 sequence: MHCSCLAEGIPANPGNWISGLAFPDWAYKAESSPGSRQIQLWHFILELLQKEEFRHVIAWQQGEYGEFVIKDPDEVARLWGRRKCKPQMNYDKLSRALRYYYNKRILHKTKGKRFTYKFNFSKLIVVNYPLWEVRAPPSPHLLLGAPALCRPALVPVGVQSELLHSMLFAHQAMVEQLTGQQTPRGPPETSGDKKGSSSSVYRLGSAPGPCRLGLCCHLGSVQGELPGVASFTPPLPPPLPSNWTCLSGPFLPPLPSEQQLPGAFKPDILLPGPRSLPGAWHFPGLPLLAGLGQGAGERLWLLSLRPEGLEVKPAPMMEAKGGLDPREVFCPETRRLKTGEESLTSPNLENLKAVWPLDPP
# Procedure, shortened: as §1
# ETS2 = molecular target: T11, ETS2 (Homo sapiens, UniProt P15036 1-469)
# T11 sequence: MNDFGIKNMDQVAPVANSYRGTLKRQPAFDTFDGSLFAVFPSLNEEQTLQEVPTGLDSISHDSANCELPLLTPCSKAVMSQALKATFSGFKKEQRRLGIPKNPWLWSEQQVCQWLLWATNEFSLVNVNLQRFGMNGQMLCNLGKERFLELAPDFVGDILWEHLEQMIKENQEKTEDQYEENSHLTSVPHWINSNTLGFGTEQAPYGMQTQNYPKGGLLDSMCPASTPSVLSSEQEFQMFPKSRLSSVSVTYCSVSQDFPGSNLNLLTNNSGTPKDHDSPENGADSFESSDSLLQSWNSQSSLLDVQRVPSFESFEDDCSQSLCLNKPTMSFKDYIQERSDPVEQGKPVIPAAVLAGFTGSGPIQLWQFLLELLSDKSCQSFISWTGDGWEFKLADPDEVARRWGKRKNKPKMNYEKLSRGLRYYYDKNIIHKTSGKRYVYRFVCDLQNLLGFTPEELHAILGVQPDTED
# Procedure, shortened: as §1
# ELF5 = molecular target: T12, ELF5 (Homo sapiens, UniProt Q9UKW6-2 1-255)
# T12 sequence: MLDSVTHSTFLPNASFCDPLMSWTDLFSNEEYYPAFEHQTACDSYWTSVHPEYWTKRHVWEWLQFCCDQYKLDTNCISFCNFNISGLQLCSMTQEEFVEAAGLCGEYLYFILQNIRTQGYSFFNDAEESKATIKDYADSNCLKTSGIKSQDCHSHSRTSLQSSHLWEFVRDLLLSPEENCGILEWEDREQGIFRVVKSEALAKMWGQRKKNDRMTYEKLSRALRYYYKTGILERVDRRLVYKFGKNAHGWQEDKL
# Procedure, shortened: as §1
# ETV3 = molecular target: T13, ETV3 (Homo sapiens, UniProt P41162-2 1-143)
# T13 sequence: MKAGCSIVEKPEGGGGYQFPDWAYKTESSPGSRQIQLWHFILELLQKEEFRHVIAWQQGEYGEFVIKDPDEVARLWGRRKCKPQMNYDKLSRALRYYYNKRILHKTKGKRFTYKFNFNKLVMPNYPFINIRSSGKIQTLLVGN
# Procedure, shortened: as §1
# ETV6 = ETV6 (Homo sapiens, UniProt P41212 1-452)
# Procedure, shortened: as §1
# Sequence of ETV1 (P50549 whole entry): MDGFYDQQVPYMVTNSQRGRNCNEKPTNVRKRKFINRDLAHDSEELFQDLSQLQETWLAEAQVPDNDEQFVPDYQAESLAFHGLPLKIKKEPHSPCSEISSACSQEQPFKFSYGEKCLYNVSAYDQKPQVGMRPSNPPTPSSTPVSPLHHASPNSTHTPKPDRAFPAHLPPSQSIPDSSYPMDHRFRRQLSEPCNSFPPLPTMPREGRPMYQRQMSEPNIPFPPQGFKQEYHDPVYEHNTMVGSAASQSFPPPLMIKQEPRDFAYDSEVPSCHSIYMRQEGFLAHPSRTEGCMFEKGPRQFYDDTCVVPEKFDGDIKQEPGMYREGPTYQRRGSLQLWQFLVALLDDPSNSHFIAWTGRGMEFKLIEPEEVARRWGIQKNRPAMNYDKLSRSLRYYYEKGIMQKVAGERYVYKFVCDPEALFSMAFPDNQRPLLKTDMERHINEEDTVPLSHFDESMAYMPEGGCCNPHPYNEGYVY
# Sequence of ELF4 (Q99607 whole entry): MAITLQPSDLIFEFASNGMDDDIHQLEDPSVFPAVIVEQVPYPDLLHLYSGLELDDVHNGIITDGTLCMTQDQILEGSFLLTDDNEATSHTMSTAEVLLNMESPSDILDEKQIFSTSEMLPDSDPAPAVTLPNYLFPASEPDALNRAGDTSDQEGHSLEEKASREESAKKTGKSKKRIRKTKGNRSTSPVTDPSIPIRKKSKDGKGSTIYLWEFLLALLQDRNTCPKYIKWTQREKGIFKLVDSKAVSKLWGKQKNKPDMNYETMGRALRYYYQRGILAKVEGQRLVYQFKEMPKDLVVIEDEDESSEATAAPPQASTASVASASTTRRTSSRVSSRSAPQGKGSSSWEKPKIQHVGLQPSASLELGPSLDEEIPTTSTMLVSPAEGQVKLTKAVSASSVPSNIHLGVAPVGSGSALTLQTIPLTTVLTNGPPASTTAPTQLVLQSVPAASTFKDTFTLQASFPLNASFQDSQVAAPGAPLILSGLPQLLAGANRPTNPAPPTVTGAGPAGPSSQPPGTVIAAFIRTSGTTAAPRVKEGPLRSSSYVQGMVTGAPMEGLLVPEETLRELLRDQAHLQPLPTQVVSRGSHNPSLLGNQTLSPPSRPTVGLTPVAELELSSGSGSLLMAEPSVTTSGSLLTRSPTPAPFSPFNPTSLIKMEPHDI
# Sequence of ETV6 (P41212 whole entry): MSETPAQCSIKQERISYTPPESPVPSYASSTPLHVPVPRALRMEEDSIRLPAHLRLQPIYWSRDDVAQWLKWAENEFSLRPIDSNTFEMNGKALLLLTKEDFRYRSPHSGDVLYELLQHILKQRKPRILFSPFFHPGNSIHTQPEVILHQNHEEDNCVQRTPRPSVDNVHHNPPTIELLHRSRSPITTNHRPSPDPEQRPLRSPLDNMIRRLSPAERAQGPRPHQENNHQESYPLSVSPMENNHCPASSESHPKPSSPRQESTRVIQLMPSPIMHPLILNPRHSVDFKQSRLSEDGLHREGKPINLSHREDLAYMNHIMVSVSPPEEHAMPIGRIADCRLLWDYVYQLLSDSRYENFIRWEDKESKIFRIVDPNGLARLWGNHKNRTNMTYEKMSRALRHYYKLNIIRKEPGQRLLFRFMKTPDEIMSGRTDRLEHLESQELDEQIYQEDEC
# Sequence of ELF1 (P32519 whole entry): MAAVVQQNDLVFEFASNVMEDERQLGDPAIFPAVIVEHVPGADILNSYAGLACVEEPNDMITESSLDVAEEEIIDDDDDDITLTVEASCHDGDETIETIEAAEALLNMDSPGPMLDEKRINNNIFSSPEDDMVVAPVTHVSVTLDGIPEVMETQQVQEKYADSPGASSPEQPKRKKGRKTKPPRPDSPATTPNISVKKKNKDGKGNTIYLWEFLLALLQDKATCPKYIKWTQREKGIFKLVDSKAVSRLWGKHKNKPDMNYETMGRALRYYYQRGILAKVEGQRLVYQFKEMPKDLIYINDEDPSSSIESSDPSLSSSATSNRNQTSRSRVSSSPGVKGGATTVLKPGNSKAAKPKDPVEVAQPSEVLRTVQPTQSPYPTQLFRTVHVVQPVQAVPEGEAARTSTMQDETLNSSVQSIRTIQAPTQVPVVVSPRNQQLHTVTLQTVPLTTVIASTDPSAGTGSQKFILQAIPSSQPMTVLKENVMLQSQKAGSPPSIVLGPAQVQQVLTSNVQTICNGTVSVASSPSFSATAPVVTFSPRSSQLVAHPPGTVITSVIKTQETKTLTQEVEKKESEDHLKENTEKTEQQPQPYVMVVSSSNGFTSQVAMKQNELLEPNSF
# Sequence of ETV5 (P41161 whole entry): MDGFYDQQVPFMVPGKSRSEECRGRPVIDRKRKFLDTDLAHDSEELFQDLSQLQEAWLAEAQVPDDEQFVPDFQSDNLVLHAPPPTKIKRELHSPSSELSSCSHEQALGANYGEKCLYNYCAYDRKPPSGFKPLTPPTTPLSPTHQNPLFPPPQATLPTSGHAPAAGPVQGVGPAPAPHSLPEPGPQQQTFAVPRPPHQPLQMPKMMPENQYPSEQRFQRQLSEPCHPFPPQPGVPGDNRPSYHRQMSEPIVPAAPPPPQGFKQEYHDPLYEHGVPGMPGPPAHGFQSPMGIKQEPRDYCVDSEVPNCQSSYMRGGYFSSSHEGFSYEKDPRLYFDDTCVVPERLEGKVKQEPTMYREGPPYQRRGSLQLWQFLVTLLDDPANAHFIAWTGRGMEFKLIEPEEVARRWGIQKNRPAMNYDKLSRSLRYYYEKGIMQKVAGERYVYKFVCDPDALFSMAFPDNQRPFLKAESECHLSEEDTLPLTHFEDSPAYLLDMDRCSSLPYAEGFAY
# Sequence of SPIB (Q01892 whole entry): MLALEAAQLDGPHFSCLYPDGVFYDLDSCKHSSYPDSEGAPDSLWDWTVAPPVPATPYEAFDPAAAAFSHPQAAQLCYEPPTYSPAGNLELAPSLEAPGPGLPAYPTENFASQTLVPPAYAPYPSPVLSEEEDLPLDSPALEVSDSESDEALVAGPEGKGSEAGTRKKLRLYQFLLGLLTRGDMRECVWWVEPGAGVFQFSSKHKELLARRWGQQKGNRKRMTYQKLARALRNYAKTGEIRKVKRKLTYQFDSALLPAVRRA
sequence,measurement,setting,value
ACGTTG,binding signal,FLI1,"1.14 fold enrichment (6-mer frequency, TF over GST control)"
same,binding signal,ELK1,"1.11 fold enrichment (6-mer frequency, TF over GST control)"
same,binding signal,GABPA,"1.05 fold enrichment (6-mer frequency, TF over GST control)"
same,binding signal,ERG,"1.05 fold enrichment (6-mer frequency, TF over GST control)"
same,binding signal,ELF1,"1.03 fold enrichment (6-mer frequency, TF over GST control)"
same,binding signal,EHF,"1.07 fold enrichment (6-mer frequency, TF over GST control)"
same,binding signal,SPI1,"1.08 fold enrichment (6-mer frequency, TF over GST control)"
same,binding signal,SPIB,"1.02 fold enrichment (6-mer frequency, TF over GST control)"
same,binding signal,ELK3,"1.01 fold enrichment (6-mer frequency, TF over GST control)"
same,binding signal,FEV,"1.07 fold enrichment (6-mer frequency, TF over GST control)"
same,binding signal,ETV5,"1.03 fold enrichment (6-mer frequency, TF over GST control)"
same,binding signal,SPIC,"1.28 fold enrichment (6-mer frequency, TF over GST control)"
same,binding signal,ELF4,"1.13 fold enrichment (6-mer frequency, TF over GST control)"
same,binding signal,ETV1,"1.06 fold enrichment (6-mer frequency, TF over GST control)"
same,binding signal,ERF,"1.07 fold enrichment (6-mer frequency, TF over GST control)"
same,binding signal,ETV3L,"1.08 fold enrichment (6-mer frequency, TF over GST control)"
same,binding signal,ETS2,"1.07 fold enrichment (6-mer frequency, TF over GST control)"
same,binding signal,ELF5,"1.02 fold enrichment (6-mer frequency, TF over GST control)"
same,binding signal,ETV3,"1.11 fold enrichment (6-mer frequency, TF over GST control)"
same,binding signal,ETV6,"1.11 fold enrichment (6-mer frequency, TF over GST control)"
